Assay results published in PubChem BioAssay (NCATS).
Inconclusive results are not listed. Active and inactive are the calls of the source. Unless noted, calls follow the shape of the dose curve; as a rule, active = well fitted curve in the direction sought with a large enough effect; inconclusive = small, poorly fitted or top-dose-only effect, or another doubt; inactive = no such curve, though single readings can be large; an effect the other way counts as inactive or inconclusive.

Tests used:
[1] = Viability counterscreen for antagonist of constitutive androstane receptor (CAR) against the NCATS DSHEA and TCM libraries (AID 1794837);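 also: compound exposure lasted 24 h before viability reading; 0% is about no effect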
Summary of the method: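 HepG2-CYP2B6-hCAR cells, 2,500/well, were exposed 24 hr at 37C to substances together with 48 uM CITCO (final). Viability was read as CellTiter-Fluor fluorescence (Ex/Em 405/540 nm) after 1 hr.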

[2] = Viability counterscreen for agonist of constitutive androstane receptor (CAR) against the NCATS DSHEA and TCM libraries (AID 1794838);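 also: HepG2 cells with CYP2B6 reporter and hCAR plus 0.75 µM PK11195 antagonist; 0% is about no effect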
Summary of the method: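 HepG2-CYP2B6-hCAR cells (2,500/well) treated 24 h at 37C with compounds plus 0.75 uM PK11195; viability read by CellTiter-Fluor fluorescence, Ex/Em 405/540 nm.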

[3] = HepG2 viability counterscreen (readout 2: ATP content) against the NCATS DSHEA and TCM libraries (AID 1794840); also: 0% is about no effect
Summary of the method: (§1)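 HepG2 cells, 1,000/well, attached ~4 h, then exposed ~24 h at 37C to substances. Protease activity read by fluorescence of 25 uM GF-AFC (Ex/Em 380/510 nm) after 30 min; ATP then by CellTiter-Glo luminescence.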

[4] = HepG2 viability counterscreen (readout 1: protease activity) against the NCATS DSHEA and TCM libraries (AID 1794841);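 also: cells exposed to compounds for about 24 h before the protease read; 0% is about no effect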
Summary of the method: as §1

[5] = target: Cytochrome P450 3A4 (Homo sapiens) (UniProt P08684); experiment: qHTS for inhibitors of CYP3A4 against the NCATS DSHEA and TCM libraries (AID 1919971);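 also: % is scaled to controls: 0 for no effect and ±100 for the full control effect; inhibition lowers luminescence from luciferin made by CYP3A4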
Sequence of Cytochrome P450 3A4 (Homo sapiens) (P08684 whole entry, looked up): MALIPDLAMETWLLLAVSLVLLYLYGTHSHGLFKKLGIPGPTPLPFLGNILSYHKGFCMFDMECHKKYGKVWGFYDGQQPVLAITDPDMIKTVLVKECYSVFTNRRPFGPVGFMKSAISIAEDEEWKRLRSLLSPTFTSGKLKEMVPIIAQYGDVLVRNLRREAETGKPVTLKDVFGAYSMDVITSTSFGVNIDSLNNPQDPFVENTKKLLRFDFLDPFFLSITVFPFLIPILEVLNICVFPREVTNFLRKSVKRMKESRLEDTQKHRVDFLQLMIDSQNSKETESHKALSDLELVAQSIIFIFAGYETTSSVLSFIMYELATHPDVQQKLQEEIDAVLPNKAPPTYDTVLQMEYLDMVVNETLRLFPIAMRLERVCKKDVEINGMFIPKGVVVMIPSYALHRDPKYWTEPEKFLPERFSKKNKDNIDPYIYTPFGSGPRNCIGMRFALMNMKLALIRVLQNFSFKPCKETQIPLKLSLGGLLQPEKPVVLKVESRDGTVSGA
Summary of the method: (§2)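 Light output from converted D-luciferin reports remaining CYP activity. Compounds preincubate with enzyme and substrate for 15 min; NADPH regeneration (1x final) runs the reaction for 30-45 min.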

[6] = target: Cytochrome P450 2D6 (Homo sapiens) (UniProt P10635); experiment: qHTS for inhibitors of CYP2D6 against the NCATS DSHEA and TCM libraries (AID 1919972); also: % is scaled to controls: 0 for no effect and ±100 for the full control effect
Sequence of Cytochrome P450 2D6 (Homo sapiens) (P10635 whole entry, looked up): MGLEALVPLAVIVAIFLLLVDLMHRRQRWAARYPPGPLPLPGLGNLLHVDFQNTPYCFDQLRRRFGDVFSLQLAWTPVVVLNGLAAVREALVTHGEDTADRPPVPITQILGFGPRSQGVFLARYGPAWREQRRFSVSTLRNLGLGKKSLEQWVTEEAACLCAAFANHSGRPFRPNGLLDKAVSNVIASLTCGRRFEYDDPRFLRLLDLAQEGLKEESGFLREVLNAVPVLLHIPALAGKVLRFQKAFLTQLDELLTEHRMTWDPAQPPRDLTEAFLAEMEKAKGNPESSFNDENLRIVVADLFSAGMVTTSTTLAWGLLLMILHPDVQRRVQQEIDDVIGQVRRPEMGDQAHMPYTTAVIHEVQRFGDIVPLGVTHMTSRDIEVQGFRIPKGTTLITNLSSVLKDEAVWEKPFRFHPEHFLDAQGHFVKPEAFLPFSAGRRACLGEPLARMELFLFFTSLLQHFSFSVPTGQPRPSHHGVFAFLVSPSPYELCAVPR
Summary of the method: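 Steps: enzyme plus luciferin substrate dispensed; test substances pinned; 15 min RT; 1x NADPH regenerating solution added, 30–45 min RT protected from light; detection reagent, 30 min RT; luminescence measured. Minus-enzyme wells as background.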

[7] = target: Cytochrome P450 2C19 (Homo sapiens) (UniProt P33261); experiment: qHTS for inhibitors of CYP2C19 against the NCATS DSHEA and TCM libraries (AID 1919974);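 also: luminescence from luciferin released by CYP2C19 oxidation of a pro-luciferin substrate; % is scaled to controls: 0 for no effect and ±100 for the full control effect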
Sequence of Cytochrome P450 2C19 (Homo sapiens) (P33261 whole entry, looked up): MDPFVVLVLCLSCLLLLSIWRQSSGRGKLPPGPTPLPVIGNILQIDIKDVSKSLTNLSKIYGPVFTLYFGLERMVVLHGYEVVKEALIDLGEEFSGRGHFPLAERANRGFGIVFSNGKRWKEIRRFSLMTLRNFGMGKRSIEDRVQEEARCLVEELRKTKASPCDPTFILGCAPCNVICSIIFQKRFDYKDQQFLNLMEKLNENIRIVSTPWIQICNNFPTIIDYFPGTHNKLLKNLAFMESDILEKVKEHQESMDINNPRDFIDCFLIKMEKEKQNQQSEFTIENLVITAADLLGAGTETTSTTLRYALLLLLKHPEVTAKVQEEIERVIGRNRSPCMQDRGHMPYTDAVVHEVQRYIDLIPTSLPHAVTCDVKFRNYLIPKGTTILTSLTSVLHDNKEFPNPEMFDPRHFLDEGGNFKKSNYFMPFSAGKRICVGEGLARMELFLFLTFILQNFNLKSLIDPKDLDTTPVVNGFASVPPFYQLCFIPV
Summary of the method: as §2

[8] = KB-3-1 P-gp reporter qHTS against the NCATS DSHEA and TCM libraries (AID 1919975); also: 0% is about no effect
Summary of the method: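 Parental KB-3-1 cells, 500 cells/well, in DMEM with 10% FBS, exposed 72 h at 37 C to compounds in concentration-response. Viability read by CellTiter-Glo luminescence after 30 min at room temperature.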

[9] = target: Cytochrome P450 1A2 (Homo sapiens) (UniProt P05177); experiment: qHTS for inhibitors of CYPIA2 against the NCATS DSHEA and TCM libraries (AID 1919976);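 also: light from luciferin formed by CYP1A2 from a pro-luciferin substrate; series mostly up to about 37 µM; % is scaled to controls: 0 for no effect and ±100 for the full control effect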
Sequence of Cytochrome P450 1A2 (Homo sapiens) (P05177 whole entry, looked up): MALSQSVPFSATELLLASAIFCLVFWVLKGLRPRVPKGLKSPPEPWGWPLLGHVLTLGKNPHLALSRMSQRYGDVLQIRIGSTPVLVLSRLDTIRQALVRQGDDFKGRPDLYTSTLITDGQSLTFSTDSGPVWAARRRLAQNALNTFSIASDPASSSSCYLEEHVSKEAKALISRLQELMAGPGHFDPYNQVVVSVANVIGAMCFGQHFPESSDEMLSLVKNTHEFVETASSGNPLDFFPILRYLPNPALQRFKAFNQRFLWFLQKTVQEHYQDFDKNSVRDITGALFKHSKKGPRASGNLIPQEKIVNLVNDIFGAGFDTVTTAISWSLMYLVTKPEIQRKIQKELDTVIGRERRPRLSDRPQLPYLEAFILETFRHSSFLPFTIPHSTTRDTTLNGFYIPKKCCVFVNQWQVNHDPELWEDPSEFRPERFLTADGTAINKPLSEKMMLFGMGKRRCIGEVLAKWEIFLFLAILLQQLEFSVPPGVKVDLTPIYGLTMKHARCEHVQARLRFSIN
Summary of the method: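 In this quantitative HTS, inhibition of recombinant human CYP1A2 was measured as loss of luciferin-derived luminescence. Turnover ran 30-45 min at RT after NADPH regeneration solution was added.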

[10] = qHTS Counterscreen for compound interference against the NCATS DSHEA and TCM libraries (AID 1919978); settings: firefly luciferase detection reagent interference, luminescence;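 also: compounds preincubated with 1 µM D-luciferin or buffer before detection reagent; % of control where 0% means no effect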
Summary of the method: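 Firefly luciferase detection reagent was added after compounds (19.5 nM–39.8 uM final) had been incubated 15 min at room temperature with 1 uM D-luciferin or with 100 mM phosphate buffer alone. Luminescence was read after 30 min at room temperature.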

[11] = Dual reporter qHTS for agonist of Pregnane X Receptor (hPXR) against the NCATS DSHEA and TCM libraries: Fluorescence readout (AID 1920058); also: 0% is about no effect
Summary of the method: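 Measures viability of the PXR reporter HepG2 line by protease-substrate fluorescence (405/540 nm), taken 1 h after CellTiter-Fluor addition. Substances are tested as concentration series over a ~24 h exposure, with rifampicin as agonist control.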

[12] = target: Nuclear receptor subfamily 1 group I member 2 (Homo sapiens) (UniProt O75469); experiment: Dual reporter qHTS for agonist of Pregnane X Receptor (hPXR) against the NCATS DSHEA and TCM libraries: Luminescence readout (AID 1920059); also: 0% is about no effect
Sequence of Nuclear receptor subfamily 1 group I member 2 (Homo sapiens) (O75469 whole entry, looked up): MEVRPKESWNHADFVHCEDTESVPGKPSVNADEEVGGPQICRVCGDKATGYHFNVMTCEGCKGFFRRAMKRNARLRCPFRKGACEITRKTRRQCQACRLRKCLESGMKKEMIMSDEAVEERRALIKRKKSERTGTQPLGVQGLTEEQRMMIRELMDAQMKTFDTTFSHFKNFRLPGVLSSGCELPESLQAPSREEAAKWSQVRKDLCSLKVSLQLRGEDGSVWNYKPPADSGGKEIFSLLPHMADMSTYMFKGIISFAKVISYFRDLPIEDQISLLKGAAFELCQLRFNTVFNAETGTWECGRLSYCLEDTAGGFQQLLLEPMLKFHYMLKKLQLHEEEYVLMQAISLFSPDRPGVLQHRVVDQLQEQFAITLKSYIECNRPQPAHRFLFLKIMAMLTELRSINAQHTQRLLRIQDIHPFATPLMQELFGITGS
Summary of the method: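 hPXR-Luc HepG2 cells, 2000/well in 5% charcoal-stripped FBS medium, attached 5 h, then exposed 24 h at 37C to compounds. Viability by CellTiter-Fluor, then luciferase luminescence with ONE-Glo.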

[13] = target: Nuclear receptor subfamily 1 group I member 2 (Homo sapiens) (UniProt O75469); experiment: Dual reporter qHTS for antagonist of Pregnane X Receptor (hPXR) against the NCATS DSHEA and TCM libraries: Luminescence Readout (AID 1920060); also: 0% is about no effect
Summary of the method: (§3)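 Rifampicin-stimulated (2 uM final) hPXR-luciferase HepG2 cells were treated for 24 h with DSNP/TCM substances. Viability came from CellTiter-Fluor fluorescence, reporter activity from ONE-Glo luminescence.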

[14] = Dual reporter qHTS for antagonist of Pregnane X Receptor (hPXR) against the NCATS DSHEA and TCM libraries: Fluorescence Readout (AID 1920061); also: 0% is about no effect
Summary of the method: as §3

[15] = Cell Viability - BJ (AID 421; calls by dose curve;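 also: potency is read from the fitted curve at half-maximal effect; cells exposed to compound for 40 hours at 37 °C before readout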); settings: BJ fibroblast viability, qHTS
Summary of the method: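 Quantitative HTS: ATP depletion in BJ cells after 40 hr compound exposure in complete culture medium, detected with CellTiter-Glo; AC50 from standard Hill fits.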

[16] = qHTS Assay for Identification of Small Molecule Inducers of Hypoxia Response (AID 2120; active = well fitted curve in the direction sought with a large enough effect in the signal ratio, with a control signal flat, not every such curve was filed as active; the % refers to the signal ratio; also: 0% is about no effect)
Summary of the method: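 Induction of beta-lactamase reporter activity was measured in CellSensor HRE-bla ME-180 cells after 17 h compound treatment at 37 degrees C, using CCF4 substrate and the 460nm/530nm emission ratio to derive AC50 values.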

[17] = target: Peroxisome proliferator-activated receptor gamma (Homo sapiens) (UniProt P37231); experiment: qHTS assay for small molecule antagonists of peroxisome proliferator-activated receptor gamma signaling (AID 588537; active = well fitted inhibition curve with a large enough effect in the signal ratio, with a control signal flat, not every such curve was filed as active; the % refers to the signal ratio;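 also: reporter cells co-stimulated with 50 nM rosiglitazone agonist during compound treatment; % of control where 0% means no effect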)
Sequence of Peroxisome proliferator-activated receptor gamma (Homo sapiens) (P37231 whole entry, looked up): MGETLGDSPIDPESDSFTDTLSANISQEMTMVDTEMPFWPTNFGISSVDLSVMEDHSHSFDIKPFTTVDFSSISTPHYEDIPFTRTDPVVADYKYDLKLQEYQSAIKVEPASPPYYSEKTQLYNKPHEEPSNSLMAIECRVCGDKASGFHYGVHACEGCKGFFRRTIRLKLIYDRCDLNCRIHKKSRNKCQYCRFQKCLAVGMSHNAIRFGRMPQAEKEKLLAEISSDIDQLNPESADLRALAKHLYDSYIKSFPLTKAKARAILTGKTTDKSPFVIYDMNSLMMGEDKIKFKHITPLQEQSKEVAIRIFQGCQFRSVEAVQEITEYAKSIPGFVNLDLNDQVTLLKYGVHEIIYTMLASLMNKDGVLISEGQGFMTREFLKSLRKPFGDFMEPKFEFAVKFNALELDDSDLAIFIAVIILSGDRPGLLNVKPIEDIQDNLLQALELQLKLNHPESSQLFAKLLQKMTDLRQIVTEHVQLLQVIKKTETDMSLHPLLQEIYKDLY
Summary of the method: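 Step one: plate 3000 HEK293 UAS-bla cells per well in medium with 1% stripped serum and hold 6-6.5 h at 37 C. Step two: add compound and 50 nM agonist for 16 h. Step three: CCF4 loading, fluorescence read.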

[18] = qHTS assay for small molecule antagonists of peroxisome proliferator-activated receptor delta signaling (AID 588535; active = well fitted inhibition curve with a large enough effect in the signal ratio, with a control signal flat, not every such curve was filed as active; the % refers to the signal ratio;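 as to max response: cells co-treated with a PPAR-delta agonist as stimulator during compound exposure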); settings: HEK293T PPARd-UAS-bla, beta-lactamase FRET ratio, 18 h; 460 nm channel
Summary of the method: (§4)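 Cells were seeded at 4000 per well in assay medium containing 2% charcoal/dextran FBS and held 5 hrs at 37 C. Compounds were then added for 18 hrs. CCF4 substrate was applied for 2 hrs at room temperature before fluorescence reading.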

[19] = target: Peroxisome proliferator-activated receptor delta (Homo sapiens) (UniProt Q03181); experiment: as above
Sequence of Peroxisome proliferator-activated receptor delta (Homo sapiens) (Q03181 whole entry, looked up): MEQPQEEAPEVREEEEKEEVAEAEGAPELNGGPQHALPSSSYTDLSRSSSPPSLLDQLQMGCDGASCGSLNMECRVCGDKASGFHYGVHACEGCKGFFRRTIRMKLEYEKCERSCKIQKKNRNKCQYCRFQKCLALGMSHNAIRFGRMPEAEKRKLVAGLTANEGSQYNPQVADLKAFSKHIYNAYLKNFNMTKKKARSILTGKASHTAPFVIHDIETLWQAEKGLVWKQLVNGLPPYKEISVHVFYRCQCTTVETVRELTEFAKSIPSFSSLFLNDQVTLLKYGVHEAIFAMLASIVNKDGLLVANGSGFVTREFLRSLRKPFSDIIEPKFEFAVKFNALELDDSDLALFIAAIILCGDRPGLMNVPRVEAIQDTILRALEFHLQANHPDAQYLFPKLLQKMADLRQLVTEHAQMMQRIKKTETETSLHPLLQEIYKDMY
Summary of the method: as §4

[20] = target: Luciferin 4-monooxygenase (Photinus pyralis) (UniProt P08659); experiment: Biochemical firefly luciferase enzyme assay for NPC (AID 624030);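 also: purified P. pyralis luciferase at 10 nM with luciferin and ATP substrate; series mostly up to about 59 µM; 0% = DMSO and -100% = full luciferase inhibition by PTC124 control; nearly all actives have a fitted effect of over 70% in size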
Sequence of Luciferin 4-monooxygenase (Photinus pyralis) (P08659 whole entry, looked up): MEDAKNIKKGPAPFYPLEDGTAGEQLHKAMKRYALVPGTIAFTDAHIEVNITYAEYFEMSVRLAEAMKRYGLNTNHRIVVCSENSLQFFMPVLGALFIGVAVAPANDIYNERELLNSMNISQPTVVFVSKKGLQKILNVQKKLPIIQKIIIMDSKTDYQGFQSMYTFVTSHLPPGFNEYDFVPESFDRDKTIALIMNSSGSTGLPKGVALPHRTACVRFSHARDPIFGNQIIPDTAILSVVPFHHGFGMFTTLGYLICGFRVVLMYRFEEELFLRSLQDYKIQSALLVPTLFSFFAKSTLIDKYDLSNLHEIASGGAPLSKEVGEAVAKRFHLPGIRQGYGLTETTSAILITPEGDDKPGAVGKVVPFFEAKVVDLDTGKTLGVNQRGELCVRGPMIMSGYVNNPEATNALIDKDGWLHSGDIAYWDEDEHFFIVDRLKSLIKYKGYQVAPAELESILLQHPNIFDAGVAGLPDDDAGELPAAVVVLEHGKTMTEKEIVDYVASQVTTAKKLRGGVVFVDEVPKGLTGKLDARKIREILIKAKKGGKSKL
Summary of the method: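 Purified P. pyralis luciferase at 10 nM in 50 mM Tris Acetate (final), luminescence read within 5 minutes of enzyme addition to compounds. Activity normalised to PTC124 versus DMSO; concentration-response curves classed by r2, magnitude and activity.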

O=c1cc(-c2ccc(O)cc2)oc2cc(O[C@H]3OC(CO)C(O)C(O)C3O)cc(O)c12 (some centres undefined)
inactive: outcome [1] | outcome [2] | outcome [3] | outcome [4] | outcome [5] | Potency [6] | Potency [7] | outcome [8] | Potency [9] | max response [10] -0.179% | outcome [11] | outcome [12] | outcome [13] | outcome [14]

C=CC(C)(O)CCC=C(C)C (centres undefined)
inactive: Potency [15] > 92 µM | outcome [16] | outcome [17]

CC1=CC(=O)CC(C)(C)C1(O)/C=C/C(C)=C\C(=O)O (centres undefined)
3.87%: max response [18]
inactive: outcome [19] | outcome [17]

COS(C)(=O)=O
inactive: outcome [19]
-15.8%: max response [18]

CCCN(CCC)C(=O)[C@@H](CCC(=O)O)NC(=O)c1ccccc1
inactive: outcome [20]

O=C(C1CCCCC1)N1CC(=O)N2CCc3ccccc3[C@@H]2C1
inactive: outcome [20]
